# Results filed as inconclusive are left out. Where a call stands in place of a potency, no number is given. Unmarked numbers belong to inactive results. Active and inactive are the calls of the source. Calls come from the whole dose curve; as a rule, active = well fitted curve in the direction sought with a large enough effect; inconclusive = small, poorly fitted or top-dose-only effect, or another doubt; inactive = no such curve, though single readings can be large; an effect the other way counts as inactive or inconclusive.
# How the values were obtained:
# [1] = BET inhibitor-based combinations targeting novel dependencies in MECOM-rearranged (r) AML: SET-2 cell line (AID 2202231); details: SET-2 AML cells viability, CellTiter-Glo luminescence, 48 h; viability: stronger effect = lower value, concentration not given here; note: nearly all actives have a fitted effect of over 35% in size; note: potency is the fitted concentration of half-maximal effect
# Summary of the method: (§1)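 AML cell lines seeded at 500 cells/well, treated with 11-point dose curves for 48 h. Viability by CellTiter-Glo luminescence, normalised to DMSO and empty wells; activity expressed as AUC and per-cell-line Z-transformed AUC.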
# [2] = BET inhibitor-based combinations targeting novel dependencies in MECOM-rearranged (r) AML: OCI-AML3 cell line (AID 2202232); details: CellTiter-Glo luminescence, 48 h; Potency: OCI-AML3 viability; series mostly up to 46 µM; note: nearly all actives have a fitted effect of over 35% in size; note: potency is the fitted concentration of half-maximal effect
# Summary of the method: as §1
# [3] = BET inhibitor-based combinations targeting novel dependencies in MECOM-rearranged (r) AML: HNT-34 cell line (AID 2202234); details: HNT-34 AML viability, CellTiter-Glo luminescence, 48 h; series mostly up to 46 µM; note: nearly all actives have a fitted effect of over 35% in size; note: potency is the fitted concentration of half-maximal effect
# Summary of the method: (§2)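 Cells at 500/well were exposed for 48 hr to MIPE v5.0 drugs as 11-point dose curves. Viability was read by CellTiter-Glo luminescence and normalized to DMSO and empty-well controls. Activity was expressed as AUC and per-cell-line Z-AUC.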
# [4] = BET inhibitor-based combinations targeting novel dependencies in MECOM-rearranged (r) AML: UCSD-AML1 cell line (AID 2202235); details: UCSD-AML1 AML cells viability, CellTiter-Glo, 48 h; series mostly up to 46 µM; note: nearly all actives have a fitted effect of over 40% in size; note: potency is the fitted concentration of half-maximal effect
# Summary of the method: as §2
# [5] = BET inhibitor-based combinations targeting novel dependencies in MECOM-rearranged (r) AML: AML-191 cell line (AID 2202236; note: nearly all actives have a fitted effect of over 35% in size; note: potency is the fitted concentration of half-maximal effect); details: AML-191 viability, CellTiter-Glo luminescence, 48 h; series mostly up to 46 µM
# Summary of the method: as §1
# [6] = BET inhibitor-based combinations targeting novel dependencies in MECOM-rearranged (r) AML: AML-194 cell line (AID 2202237; note: nearly all actives have a fitted effect of over 40% in size; note: potency is the fitted concentration of half-maximal effect); details: AML-194 (MECOM-r AML) viability, CellTiter-Glo, 48 h; series mostly up to 46 µM
# Summary of the method: as §1
# [7] = molecular target: Retinaldehyde dehydrogenase 3 (Homo sapiens) (UniProt P47895); test: qHTS for Inhibitors of the Aldehyde Dehydrogenase Family (ALDH1A3) Confirmatory screens (AID 2061311); details: ALDH inhibition qHTS; series mostly up to 46 µM; note: nearly all actives have a fitted effect of over 60% in size; note: potency is the fitted concentration of half-maximal effect
# [8] = molecular target: Retinaldehyde dehydrogenase 3 (Homo sapiens) (UniProt P47895); test: qHTS for Inhibitors of the Aldehyde Dehydrogenase Family (ALDH1A3) Primary screen (AID 2061315); details: ALDH inhibition qHTS; series mostly up to 56 µM
# [9] = BET inhibitor-based combinations targeting novel dependencies in MECOM-rearranged (r) AML: MV-4-11 cell line (AID 2202233); details: MV-4-11 AML viability, CellTiter-Glo luminescence, 48 h; series mostly up to 46 µM; note: nearly all actives have a fitted effect of over 45% in size; note: potency is the fitted concentration of half-maximal effect
# Summary of the method: as §2
# [10] = molecular target: Retinal dehydrogenase 2 (Homo sapiens) (UniProt O94788); test: qHTS for Inhibitors of the Aldehyde Dehydrogenase Family (ALDH1A2) Confirmation screens (AID 2061314); details: ALDH1A2 enzyme inhibition qHTS confirmation; series mostly up to 45.9 µM; note: potency is the fitted concentration of half-maximal effect; nearly all actives have a fitted effect of over 65% in size
# [11] = molecular target: Aldehyde dehydrogenase 1A1 (Homo sapiens) (UniProt P00352); test: qHTS for Inhibitors of the Aldehyde Dehydrogenase Family (ALDH1A1) Confirmatory screens (AID 2061316); details: ALDH inhibition qHTS; series mostly up to 47.3 µM; note: potency is the fitted concentration of half-maximal effect; nearly all actives have a fitted effect of over 65% in size
smiles,measurement,setting,value
CN(C)c1ccc(C(=C2C=CC(=[N+](C)C)C=C2)c2ccc(N(C)C)cc2)cc1,Potency,[1],1.05 µM (active)
same,Potency,[2],1.32 µM (active)
same,Potency,[3],0.934 µM (active)
same,Potency,[4],1.05 µM (active)
same,Potency,[5],1.18 µM (active)
same,Potency,[6],0.934 µM (active)
C=C1CCC2C(C)(COC(C)=O)CCCC2(C)C1CCC(C)CC(=O)O (stereo not drawn),Potency,[7],inactive
same,Potency,[8],inactive
CCOC(=O)C=C[C@H](C[C@@H]1CCNC1=O)NC(=O)[C@@H](CC(=O)[C@@H](NC(=O)c1cc(C)on1)C(C)C)Cc1ccc(F)cc1,viability,[1],120%
same,Potency,[9],inactive
same,Potency,[3],inactive
same,Potency,[4],inactive
same,Potency,[5],inactive
same,Potency,[6],inactive
COc1cc2nccc(Oc3ccc(NC(=O)Nc4ccc(F)cc4F)c(F)c3)c2cc1OC,viability,[1],108%
same,Potency,[9],0.0934 µM (active)
same,Potency,[3],1.66 µM (active)
CCc1c[nH]c2ncnc(N3CC[C@](N)(CNC(=O)c4ccc(F)cc4F)C3)c12,Potency,[8],inactive
O=C(Cc1cccc(OC(F)(F)F)c1)Nc1ccc(CCCCc2nnc(NC(=O)Cc3ccccn3)s2)nn1,Potency,[2],inactive
same,Potency,[4],0.0209 µM (active)
same,Potency,[5],0.118 µM (active)
CC1CCC2(C(=O)O)CCC3(C)C(=CCC4C5(C)CCC(O)C(C)(CO)C5CCC43C)C2C1(C)O (stereo not drawn),Potency,[8],inactive
C=C(COC(=O)CC(C)C)C1Cc2cc(C(C)=O)ccc2O1 (stereo not drawn),Potency,[8],inactive
C[C@H]1c2cccc(O)c2C(O)=C2C(=O)[C@]3(O)C(O)=C(C(N)=O)C(=O)[C@@H](N(C)C)[C@@H]3[C@@H](O)[C@@H]21,Potency,[3],18.6 µM (active)
same,Potency,[5],26.3 µM (active)
same,Potency,[6],23.5 µM (active)
O=C1c2cccc(O)c2C(=O)c2c(O)cc(CO)cc21,viability,[1],116%
same,Potency,[2],inactive
same,Potency,[3],inactive
same,Potency,[4],inactive
same,Potency,[5],inactive
same,Potency,[6],inactive
C=C1C(=O)OC(CCCCCCCC)C1C(=O)O (stereo not drawn),Potency,[9],inactive
same,Potency,[3],inactive
same,Potency,[4],inactive
same,Potency,[5],inactive
same,Potency,[6],inactive
CC(C)(C)COc1ccc(-n2cc(C(=O)O)cn2)cc1C#N,viability,[1],95.2%
same,Potency,[2],10.5 µM (active)
same,Potency,[3],inactive
same,Potency,[6],inactive
C[C@]12CCC(=O)C=C1[C@@H]1C[C@@H]1[C@H]1[C@@H]3[C@@H]4C[C@@H]4[C@@]4(CCC(=O)O4)[C@@]3(C)CC[C@@H]12,Potency,[2],8.33 µM (active)
same,Potency,[9],16.6 µM (active)
same,Potency,[4],inactive
same,Potency,[6],inactive
O=C(O)c1ccc(-n2cccc2/C=C2\SC(=O)N(Cc3ccc(Cl)cc3)C2=O)cc1,Potency,[10],17.8 µM (active)
same,Potency,[8],inactive
same,Potency,[11],4 µM (active)
NNC(=O)c1ccncc1,viability,[1],110%
same,Potency,[2],inactive
same,Potency,[9],inactive
same,Potency,[3],inactive
same,Potency,[4],inactive
same,Potency,[5],inactive
same,Potency,[6],inactive
C/C=C/C=C/C(O)=C1\C(=O)[C@]2(C)C3C(C(=O)CC/C=C/C)=C(O)C4(C)C1[C@]1(C)O[C@@]4(O)[C@@]3(C)O[C@@]12O,Potency,[8],inactive
CCCC1OC2C[C@@H]3[C@H]4CCC5=CC(=O)C=C[C@]5(C)[C@H]4C(O)C[C@]3(C)[C@]2(C(=O)CO)O1 (stereo partly drawn),Potency,[9],20.9 µM (active)
CC1=C(CC(=O)O)c2cc(F)ccc2C1=Cc1ccc(S(C)=O)cc1 (stereo not drawn),viability,[1],104%
same,Potency,[9],18.6 µM (active)
same,Potency,[3],18.6 µM (active)
same,Potency,[4],inactive
same,Potency,[6],inactive
CC1(C)C=CN2C(=O)C3=CCCN3C(=O)[C@@H]2C[C@@]12Nc1ccccc1C2=O,Potency,[7],7.83 µM (active)

# Source: PubChem BioAssay (NCATS)
